System: RIVA
Experiment: growth inhibition by drug plus 177Lu-lilotomab satetraxetan (1 - RLU/untreated control) (fraction); higher = stronger inhibition
Settings: 177Lu-lilotomab satetraxetan 0.5 ug/ml
Procedure: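 RIVA (RI-1) ABC-DLBCL cells were pretreated or not for 18 h with 0.5 ug/ml 177Lu-lilotomab satetraxetan (600 MBq/mg), washed and seeded (3000 cells/well) on 384-well plates pre-printed with the Selleck Cambridge Cancer Compound library. Viability was read by RealTime-Glo luminescence on days 3-6 after seeding. Effect = 1 - RLU/mean RLU of the 48 untreated no-drug control wells per plate; Bliss score = (M-E)/(1-Fa).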

Row | SMILES | growth inhibition by drug plus 177Lu-lilotomab satetraxetan (10 nM, time (day): 3) | growth inhibition by drug plus 177Lu-lilotomab satetraxetan (10 nM, time (day): 4) | growth inhibition by drug plus 177Lu-lilotomab satetraxetan (10 nM, time (day): 5) | growth inhibition by drug plus 177Lu-lilotomab satetraxetan (10 nM, time (day): 6) | growth inhibition by drug plus 177Lu-lilotomab satetraxetan (100 nM, time (day): 3) | growth inhibition by drug plus 177Lu-lilotomab satetraxetan (100 nM, time (day): 4) | growth inhibition by drug plus 177Lu-lilotomab satetraxetan (100 nM, time (day): 5) | growth inhibition by drug plus 177Lu-lilotomab satetraxetan (100 nM, time (day): 6)
1 | Nc1ncn([C@@H]2O[C@H](CO)[C@@H](O)[C@H]2O)c(=O)n1 [Azacitidine (Vidaza)] | 0.407 | 0.483 | 0.506 | 0.5 | 0.241 | 0.37 | 0.362 | 0.374
2 | NC(=O)Nc1sc(-c2ccc(F)cc2)cc1C(N)=O | 0.484 | 0.574 | 0.584 | 0.586 | 0.259 | 0.411 | 0.413 | 0.434
3 | O=C(O)CCCc1ccccc1 [4-Phenylbutyrate] | 0.43 | 0.538 | 0.547 | 0.56 | 0.419 | 0.5 | 0.507 | 0.511
4 | CC1(C)CCC(c2ccc(Cl)cc2)=C(CN2CCN(c3ccc(C(=O)NS(=O)(=O)c4ccc(N[C@H](CCN5CCOCC5)CSc5ccccc5)c(S(=O)(=O)C(F)(F)F)c4)cc3)CC2)C1 [ABT-263 (Navitoclax)] | 0.568 | 0.593 | 0.605 | 0.604 | 0.984 | 0.983 | 0.983 | 0.983
5 | CC[C@@H]1C(=O)N(C)c2cnc(Nc3ccc(C(=O)NC4CCN(C)CC4)cc3OC)nc2N1C1CCCC1 | 0.93 | 0.959 | 0.97 | 0.978 | 0.918 | 0.956 | 0.969 | 0.976

— the supplement of paper PMC6897291
